What all share (experiment): NCI-60 one-dose screen, 48 h (100 = growth as untreated, 0 = no growth, -100 = all killed)
What all share (conditions): 10 µM unless noted

In assay [1] the test system is NCI-H23 lung.
Assay [2] concerns NCI-H226 lung.
The subject of assay [3] is NCI-H322M lung.
Assay [4] concerns HOP-62 NSCLC.
In assay [5] the test system is NCI-H460 lung.
The subject of assay [6] is HOP-92 NSCLC.
Assay [7] concerns NCI-H522 lung.
Assay [8] relates to A549/ATCC NSCLC.
Assay [9] relates to 786-0 renal.
In assay [10] the test system is COLO 205 colon.

The source of these data is PubChem BioAssay (NCI).

The panel holds about 83,000 compounds, 20% with a hit somewhere; the sample as a whole holds those more often.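 Values shown are percent growth following 48 h exposure of cells in 96-well plates to a single concentration of compound; below 10 was considered active.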 Unmarked numbers belong to inactive results. Calls of active or inactive are those of the source.

Regarding `C=CC[Se]C(=O)Cc1c(C)n(C(=O)c2ccc(Cl)cc2)c2ccc(OC)cc12`, the growth was -18.2% (active) in assay [1]; -20.5% (active) in assay [2]; -29.5% (active) in assay [3]; -16.6% (active) in assay [4]; -6.72% (active) in assay [5]; -21.6% (active) in assay [6]. Further, the growth in assay [7] was 8.54% (active); in assay [8], -5.21% (active); in assay [9] it was -50.5% (active); in assay [10] it was -32.1% (active).
Consider `C=C1C(=O)O[C@H]2[C@H]1CC/C(Cn1cc(-c3ccccc3)nn1)=C\CC[C@@]1(C)O[C@@H]21`, for which the growth in [1] is -23.6% (active); in assay [2] it was -25.8% (active); in [3], 89.2%; in assay [4] it was 79.3%; in assay [5] it was 51.8%; in assay [6], -69.9% (active). Besides, the growth was -62% (active) in [7], 33.8% in [8], -78% (active) in assay [9] and -65.3% (active) in assay [10].
For `Cc1ccc2c(Cn3cc(CSc4nc5ccccc5o4)nn3)cc(=O)oc2c1`, the growth in assay [1] was 96.1%; in [2] it was 110%; in [3], 104%; in assay [4], 105%; in [5], 110%; in assay [6] it was 110%. The growth in assay [7] was 97.6%; in assay [8], 105%; in assay [9], 105%; in [10], 111%.
For `Nc1nc2ccccc2c2c1S(=O)(=O)c1ccc(Cl)cc1C2=O`, the growth in assay [1] is 37.9%; in assay [2], 63.1%; in [3] it was 63%; in [4] it was 30.2%; in [5], 23.5%; in assay [6], -25.4% (active). For the same compound, the growth in assay [7] was -73.5% (active); in assay [8] it was 46.8%; in [9], 16.2%; in assay [10], -18% (active).
Consider `CC(C)=CCC[C@](C)(O)[C@H]1CC[C@]2(C)[C@@H]1CC[C@@H]1[C@@]3(C)C/C(=C/c4ccco4)C(=O)C(C)(C)[C@@H]3CC[C@]12C`, for which the growth in assay [1] was 101%; in assay [2] it was 103%; in [3], 103%; in assay [4], 102%; in [5] it was 106%; in [6], 98.2%. Moreover, the growth in assay [7] was 102%; in assay [8], 107%; in [9] it was 99.6%; in assay [10] it was 110%.
Take `CCCNC(=O)Nc1ccc2cc3ccc(NC(=O)NCCC)cc3nc2c1`: the growth in assay [1] is 86.4%; in assay [2] it was 90.7%; in assay [3], 100%; in assay [4], 81.8%; in [5] it was 104%; in [6], 79.2%. Also, the growth in [7] is 79%; in [8], 95.9%; in assay [9] it was 82.3%; in assay [10], 99.3%.
For the compound `CC(=O)/C(=C\c1c(-c2ccccc2)[nH]c2ccccc12)S(C)(=O)=O`, the growth is 33.7% in assay [1]; 69.1% in assay [2]; 58.2% in [3]; 50.5% in [4]; 4.15% (active) in [5]; 42% in assay [6]. In addition, the growth in [7] was 29.6%; in [8], 42.8%; in [9] it was 22.8%; in [10], 21.2%.
Consider `N#Cc1nc(-c2ccc(F)cc2)oc1S(=O)(=O)N1CCCCC1`, for which the growth in assay [1] was 65.7%; in assay [2], 79%; in assay [3], 94.3%; in assay [4], 102%; in [5], 101%; in [6] it was 78.9%. Besides, the growth in assay [7] is -14.8% (active); in assay [8], 103%; in assay [9], 86.4%; in assay [10], -13.2% (active).
For the compound `CC(=O)N1N=C(c2ccc(C(F)(F)F)c(F)c2)CC1c1[nH]c(C)c(C(=O)NCC(F)(F)F)c1C` (stereo not given), the growth in [1] was 78.8%; in assay [2] it was 56.3%; in assay [3], 74.6%; in assay [4] it was 64.9%; in [5] it was 52.1%; in assay [6], 52.4%. For the same compound, the growth in [7] was 94.8%; in [8], 55.8%; in [9] it was 13.1%; in [10], 112%.
On to `N#CC1=C(N)Oc2c(c(=O)[nH]c3ccc(Cl)cc23)C12C(=O)c1ccccc1C2=O`, for which the growth is 93.4% in assay [1]; 88.2% in assay [2]; 93% in assay [3]; 88.2% in [4]; 92.5% in assay [5]; 98.6% in [6]. The growth in assay [7] is 105%; in [8], 93.6%; in assay [9] it was 96.4%; in [10], 110%.
Turning to `CCCCCCCCCCCCCCCCCCOc1ccccc1CC(=O)OCC[N+](C)(C)C`, the growth in assay [1] is 40.2%; in [2], 28.7%; in assay [3] it was 66.5%; in assay [4], 4.93% (active); in [5], 13.5%; in assay [6] it was -14% (active). The growth in assay [7] is 2.19% (active); in assay [8], 11.5%; in assay [9], 20.8%; in assay [10], -67.3% (active).
Take `O=C(CN1C(=O)S/C(=C\C(Cl)=C\c2ccccc2)C1=O)NCCc1ccc(O)cc1`: the growth in [1] is 40.2%; in assay [2], 60.1%; in [3] it was 75.2%; in assay [4], 43%; in assay [5] it was 45.7%; in [6], 15.6%. Further, the growth in assay [7] is -6.49% (active); in assay [8] it was 48.8%; in assay [9] it was -17.9% (active); in [10], 13.7%.
As for `Cc1cccc(CNc2c3ccccc3nc3ccccc23)c1`, the growth is 29.7% in assay [1]; 40.6% in [2]; 40.3% in assay [3]; 40.4% in [4]; 8.71% (active) in [5]; 7.05% (active) in assay [6]. Further, the growth in assay [7] was 52.1%; in [8] it was 22.6%; in [9] it was 24.2%; in assay [10] it was -16.2% (active).
For the compound `O=CN1N=C(c2cccc(Nc3ccnc4cc(Cl)ccc34)c2)CC1c1ccccc1` (stereo not given), the growth in assay [1] was 4.34% (active); in [2], 38.3%; in [3], 71.8%; in [4], 37.2%; in [5], 7.29% (active); in assay [6], 18.9%. The growth in [7] was -25.8% (active); in assay [8] it was 21.3%; in [9], 18.9%; in assay [10], -40.9% (active).
